Results published in PubChem BioAssay (NCATS).
Results filed as inconclusive are left out. Activity calls are given as the source filed them. Unless noted, calls come from the whole dose curve; as a rule, active = well fitted curve in either direction with a large enough effect (not every such curve was filed as active); inconclusive = small, poorly fitted or top-dose-only effect, or another doubt; inactive = flat fitted curve, though single readings scatter.

Tests used:
[1] = molecular target: Lysosomal acid glucosylceramidase (Homo sapiens) (UniProt P04062); assay: Glucocerebrosidase-p2 (AID 348; in the data active = potency below about 10 µM; note: potency is the fitted concentration of half-maximal effect); conditions: purified GBA, blue fluorogenic substrate, 40 min
Sequence of Lysosomal acid glucosylceramidase (Homo sapiens) (P04062 whole entry, looked up): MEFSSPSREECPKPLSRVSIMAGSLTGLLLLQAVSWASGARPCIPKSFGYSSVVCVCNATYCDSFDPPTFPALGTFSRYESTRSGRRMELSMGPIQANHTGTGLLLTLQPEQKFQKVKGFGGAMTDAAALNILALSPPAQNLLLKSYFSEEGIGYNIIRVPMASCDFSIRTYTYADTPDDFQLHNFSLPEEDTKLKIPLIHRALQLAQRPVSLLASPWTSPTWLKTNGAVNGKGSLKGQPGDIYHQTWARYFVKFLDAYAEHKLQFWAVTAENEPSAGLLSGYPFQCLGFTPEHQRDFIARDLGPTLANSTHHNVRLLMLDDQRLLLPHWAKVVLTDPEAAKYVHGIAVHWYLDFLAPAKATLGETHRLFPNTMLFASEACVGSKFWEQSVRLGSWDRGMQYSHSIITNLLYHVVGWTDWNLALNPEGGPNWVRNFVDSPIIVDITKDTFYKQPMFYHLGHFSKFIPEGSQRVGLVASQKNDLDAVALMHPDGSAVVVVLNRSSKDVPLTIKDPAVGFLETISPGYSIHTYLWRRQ
Method in brief: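 Compounds titrated from 0.6 nM upwards against 0.2 nM enzyme in pH 5.9 citric acid/KH2PO4, taurocholate, tween-20; blue fluorogenic substrate 80 uM, 40 min room temperature, stopped and read Ex 365/Em 440 for AC50.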

[2] = AP1 Signaling Pathway (AID 357); conditions: ME-180 AP-1-bla reporter, EGF-induced, beta-lactamase ratio, 5 h; at 7.69 µM (top of the series) unless noted;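 note: ME-180 reporter cells stimulated with EGF at its EC50 level; % is set by controls: 0 for no effect and ±100 for the full control effect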
Method in brief: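 First, ME-180 AP-1-bla cells were cultured overnight at 37 °C in low-serum Opti-MEM. Next, titrated compounds with EC50 EGF were incubated 5 hours. Finally, CCF4 was added for 2.5 hours and the 460/530 nm ratio recorded.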

[3] = molecular target: Cytochrome P450 1A2 (Homo sapiens) (UniProt P05177); assay: p450-cyp1a2 (AID 410; calls by dose curve; note: potency is the fitted concentration of half-maximal effect;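 for activity change, negative = inhibition: -100% = full effect of reference inhibitor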); conditions: recombinant CYP1A2, luciferin-ME demethylation, luminescence; series mostly up to 57 µM
Sequence of Cytochrome P450 1A2 (Homo sapiens) (P05177 whole entry, looked up): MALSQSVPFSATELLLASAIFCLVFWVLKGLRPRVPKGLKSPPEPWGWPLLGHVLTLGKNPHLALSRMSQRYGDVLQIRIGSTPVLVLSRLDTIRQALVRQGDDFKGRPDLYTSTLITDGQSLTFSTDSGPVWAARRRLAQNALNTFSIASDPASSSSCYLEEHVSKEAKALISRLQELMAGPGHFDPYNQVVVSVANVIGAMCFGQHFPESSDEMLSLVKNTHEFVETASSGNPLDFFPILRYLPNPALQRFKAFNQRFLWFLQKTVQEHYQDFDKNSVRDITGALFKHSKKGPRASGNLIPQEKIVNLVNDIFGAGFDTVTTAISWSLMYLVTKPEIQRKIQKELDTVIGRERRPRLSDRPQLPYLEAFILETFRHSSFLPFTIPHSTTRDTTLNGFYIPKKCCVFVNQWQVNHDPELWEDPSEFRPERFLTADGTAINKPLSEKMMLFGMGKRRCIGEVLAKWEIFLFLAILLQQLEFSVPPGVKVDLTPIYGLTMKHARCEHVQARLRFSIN
Method in brief: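 Luminescent readout of luciferin formed from Luciferin-ME by human CYP1A2; data normalized against complete inhibition by 57 uM furafylline. Enzyme 20nM, substrate 100uM at Km, 100mM KPO4 buffer, 60 min reaction at room temperature.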

[4] = NFAT Signaling Pathway (AID 444); conditions: Jurkat NFAT-bla M1, carbachol, beta-lactamase ratio, 5 h; at 7.69 µM (top of the series) unless noted;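 note: carbachol stimulus at about its EC50 of 1 µM final; % is set by controls: 0 for no effect and ±100 for the full control effect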
Method in brief: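 Read-out: CCF4 FRET ratio (460 nm/530 nm) after 1 h RT dye loading, used for %activity and AC50 from titration series. Cells: Jurkat NFAT-β-lactamase/M1 line, treated with compound plus 1 uM carbachol for 5 h, 37 °C.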

[5] = Stat Signaling Pathway (AID 446); conditions: ME-180 SIE beta-lactamase reporter, IL-6 stimulated, 5 h; at 7.69 µM (top of the series) unless noted;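 note: ME-180 cervical cancer cells given 40 pM IL-6 alongside compound; SIE-controlled beta-lactamase reporter measured as 460/530 nm FRET emission ratio; % is set by controls: 0 for no effect and ±100 for the full control effect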
Method in brief: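 ME-180 cells carrying a SIE-driven beta-lactamase reporter are stimulated with 40 pM IL-6 for 5 h at 37C in the presence of compound. The 460/530 nm FRET substrate ratio is read after 2.5 h at RT. Data are normalised to 300 pM IL-6 and to 125 nM JAK inhibitor controls.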

[6] = molecular target: Mitogen-activated protein kinase 10 (Mus musculus) (UniProt Q61831); assay: JNK3 AlphaScreen Assay (AID 530); conditions: JNK3 lysate, c-Jun phosphorylation; series mostly up to 57.1 µM;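 note: kinase came from lysate of stimulated human HepG2 cells; signal reports phosphorylation of biotinylated GST-cJun 1-79 at Ser73 with 10 µM ATP; % is set by controls: 0 for no effect and ±100 for the full control effect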
Method in brief: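 Compound titrations were preincubated 15 minutes at room temperature with substrate, antibody and pre-activated JNK3-containing HepG2 lysate. Reactions were started with 10 uM ATP and stopped with EDTA-containing bead buffer for AlphaScreen detection.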

[7] = molecular target: 3',5'-cyclic-AMP phosphodiesterase 4B (Homo sapiens) (UniProt Q07343); assay: qHTS Assay for Inhibitors of PDE-IV (AID 607; active = well fitted activation curve with a large enough effect in the main read-out, with a control signal flat, not every such curve was filed as active; note: % of control where 0% means no effect); conditions: HEK293 ACTOne CNG channel cells, membrane potential fluorescence; series mostly up to 22.9 µM
Sequence of 3',5'-cyclic-AMP phosphodiesterase 4B (Homo sapiens) (Q07343 whole entry, looked up): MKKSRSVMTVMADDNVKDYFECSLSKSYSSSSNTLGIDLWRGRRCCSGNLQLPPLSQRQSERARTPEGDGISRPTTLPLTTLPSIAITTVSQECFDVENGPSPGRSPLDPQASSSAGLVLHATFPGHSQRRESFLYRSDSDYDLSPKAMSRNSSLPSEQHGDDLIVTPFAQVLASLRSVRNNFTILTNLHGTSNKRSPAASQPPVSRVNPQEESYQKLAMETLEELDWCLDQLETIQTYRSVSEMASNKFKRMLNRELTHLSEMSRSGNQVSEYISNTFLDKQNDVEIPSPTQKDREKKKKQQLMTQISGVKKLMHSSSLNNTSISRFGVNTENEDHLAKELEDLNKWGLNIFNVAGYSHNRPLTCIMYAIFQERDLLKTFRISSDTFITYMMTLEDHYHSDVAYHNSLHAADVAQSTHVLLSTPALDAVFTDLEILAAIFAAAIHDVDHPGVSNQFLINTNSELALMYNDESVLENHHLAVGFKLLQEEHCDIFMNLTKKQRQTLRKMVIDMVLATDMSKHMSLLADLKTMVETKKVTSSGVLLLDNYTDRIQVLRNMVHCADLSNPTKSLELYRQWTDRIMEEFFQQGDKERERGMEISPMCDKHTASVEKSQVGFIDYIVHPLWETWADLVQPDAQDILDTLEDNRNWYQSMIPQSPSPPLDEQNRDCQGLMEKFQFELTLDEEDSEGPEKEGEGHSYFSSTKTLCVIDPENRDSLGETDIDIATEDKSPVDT
Method in brief: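 HEK293 ACTOne cells with CNG channel (1000/well), endogenous PDE4; membrane potential dye, compounds up to 22.9 uM final. Fluorescence Ex 535/Em 590; RO 20-1724 (100 uM final) as reference.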

[8] = molecular target: Cytochrome P450 3A4 (Homo sapiens) (UniProt P08684); assay: qHTS Assay for Inhibitors and Substrates of Cytochrome P450 3A4 (AID 884; active = well fitted curve in the direction sought with a large enough effect; an effect the other way counts as inactive or inconclusive; note: potency is the fitted concentration of half-maximal effect; nearly all actives have a fitted effect of over 50% in size); conditions: recombinant CYP3A4, Luciferin-PPXE luminescence; series mostly up to 57.1 µM
Sequence of Cytochrome P450 3A4 (Homo sapiens) (P08684 whole entry, looked up): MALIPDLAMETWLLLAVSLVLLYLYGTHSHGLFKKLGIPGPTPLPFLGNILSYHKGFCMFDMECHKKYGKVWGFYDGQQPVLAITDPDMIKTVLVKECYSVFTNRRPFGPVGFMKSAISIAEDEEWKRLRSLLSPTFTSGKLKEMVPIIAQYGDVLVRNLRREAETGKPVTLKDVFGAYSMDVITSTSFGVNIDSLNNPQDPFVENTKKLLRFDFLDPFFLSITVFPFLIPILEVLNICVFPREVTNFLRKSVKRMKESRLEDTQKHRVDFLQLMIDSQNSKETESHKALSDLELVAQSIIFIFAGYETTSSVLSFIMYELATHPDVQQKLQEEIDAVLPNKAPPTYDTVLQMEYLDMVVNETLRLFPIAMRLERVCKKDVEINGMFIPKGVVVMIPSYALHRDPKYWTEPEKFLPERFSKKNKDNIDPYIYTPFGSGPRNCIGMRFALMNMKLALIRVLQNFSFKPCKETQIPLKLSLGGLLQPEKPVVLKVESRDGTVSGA
Method in brief: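 20 nM human CYP3A4 with 25 uM Luciferin-PPXE (at KM) in 200 mM KPO4, preincubated 10 min with compound; NADPH regeneration started a 60 min RT reaction. Luciferin detected by luminescence, normalized to 57 uM ketoconazole as full inhibition.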

[9] = molecular target: Cytochrome P450 3A4 (Homo sapiens) (UniProt P08684); assay: qHTS Assay for Activators of Cytochrome P450 3A4 (AID 885; active = well fitted curve in the direction sought with a large enough effect; an effect the other way counts as inactive or inconclusive; note: nearly all actives have a fitted effect of over 65% in size); conditions: recombinant CYP3A4, Luciferin-PPXE luminescence, 60 min; series mostly up to 57.1 µM
Method in brief: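 Human CYP3A4 (20 nM) with Luciferin-PPXE at 25 uM (its KM) in 200 mM KPO4; 10 min compound preincubation, then NADPH regeneration and 60 min reaction at RT. Luciferin read by luminescence; normalized to 57 uM ketoconazole full inhibition.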

[10] = molecular target: Cytochrome P450 2D6 (Homo sapiens) (UniProt P10635); assay: qHTS Assay for Inhibitors and Substrates of Cytochrome P450 2D6 (AID 891; active = well fitted curve in the direction sought with a large enough effect; an effect the other way counts as inactive or inconclusive; note: potency is the fitted concentration of half-maximal effect; nearly all actives have a fitted effect of over 60% in size); conditions: recombinant CYP2D6, luciferin-ME EGE luminescence; series mostly up to 57.1 µM
Sequence of Cytochrome P450 2D6 (Homo sapiens) (P10635 whole entry, looked up): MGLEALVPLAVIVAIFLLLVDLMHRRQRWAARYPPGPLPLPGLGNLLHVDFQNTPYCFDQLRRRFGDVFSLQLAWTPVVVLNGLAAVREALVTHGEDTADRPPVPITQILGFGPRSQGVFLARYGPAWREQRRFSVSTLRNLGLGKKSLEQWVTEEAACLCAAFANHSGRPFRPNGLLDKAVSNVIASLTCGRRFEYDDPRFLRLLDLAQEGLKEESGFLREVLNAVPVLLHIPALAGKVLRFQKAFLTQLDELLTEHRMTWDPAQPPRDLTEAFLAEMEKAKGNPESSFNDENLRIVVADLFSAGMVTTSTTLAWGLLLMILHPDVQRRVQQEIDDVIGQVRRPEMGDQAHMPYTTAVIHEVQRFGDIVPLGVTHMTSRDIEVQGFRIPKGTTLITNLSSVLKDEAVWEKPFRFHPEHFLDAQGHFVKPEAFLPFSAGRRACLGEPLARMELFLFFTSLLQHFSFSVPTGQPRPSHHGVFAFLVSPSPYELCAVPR
Method in brief: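 Human CYP2D6 (5 nM) with 30 uM Luciferin-ME EGE (at Km) in 100 mM KPO4, compound preincubated 10 min, then NADPH regeneration system for 60 min at room temperature. Luciferin read by luminescence; normalized to 1.43 uM quinidine.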

[11] = qHTS Assay for Lipid Storage Modulators (AID 1519; calls by dose curve); conditions: Drosophila S3 cells, BODIPY lipid droplet/cell ratio, laser cytometry, cells loaded with oleic acid; for activity change, negative = inhibition: at 57.5 µM (top of the series)
Method in brief: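 Cells seeded at 5,000 per well were treated with compounds over a concentration series and loaded with oleic acid (400 uM, as added). Lipid droplet fluorescence (488 nm excitation, 500-530 nm channel) was read by laser-scanning cytometry and normalized to 20 uM Triacsin C.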

[12] = Primary qHTS for small molecule stabilizers of the endoplasmic reticulum resident proteome: Secreted ER Calcium Modulated Protein (SERCaMP) assay (AID 1508630; active = well fitted curve in the direction sought with a large enough effect; an effect the other way counts as inactive or inconclusive; note: % is set by controls: 0 for no effect and ±100 for the full control effect); conditions: SH-SY5Y GLuc-SERCaMP (Gaussia luciferase released on ER calcium loss) secretion, thapsigargin, luminescence; series mostly up to 38.4 µM
Method in brief: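 GLuc-SERCaMP-expressing SH-SY5Y cells, pretreated 16 h with compound, are challenged with thapsigargin to empty ER calcium stores; after 4 h, coelenterazine is added directly to the medium and luminescence is imaged.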

[13] = molecular target: Glucocorticoid receptor (Homo sapiens) (UniProt P04150); assay: GR-EFC Redistribution (AID 451; calls by dose curve; note: potency is the fitted concentration of half-maximal effect); conditions: CHO-K1 GR-EFC translocation, beta-gal luminescence, 2 h
Sequence of Glucocorticoid receptor (Homo sapiens) (P04150 whole entry, looked up, the tested form may be a part): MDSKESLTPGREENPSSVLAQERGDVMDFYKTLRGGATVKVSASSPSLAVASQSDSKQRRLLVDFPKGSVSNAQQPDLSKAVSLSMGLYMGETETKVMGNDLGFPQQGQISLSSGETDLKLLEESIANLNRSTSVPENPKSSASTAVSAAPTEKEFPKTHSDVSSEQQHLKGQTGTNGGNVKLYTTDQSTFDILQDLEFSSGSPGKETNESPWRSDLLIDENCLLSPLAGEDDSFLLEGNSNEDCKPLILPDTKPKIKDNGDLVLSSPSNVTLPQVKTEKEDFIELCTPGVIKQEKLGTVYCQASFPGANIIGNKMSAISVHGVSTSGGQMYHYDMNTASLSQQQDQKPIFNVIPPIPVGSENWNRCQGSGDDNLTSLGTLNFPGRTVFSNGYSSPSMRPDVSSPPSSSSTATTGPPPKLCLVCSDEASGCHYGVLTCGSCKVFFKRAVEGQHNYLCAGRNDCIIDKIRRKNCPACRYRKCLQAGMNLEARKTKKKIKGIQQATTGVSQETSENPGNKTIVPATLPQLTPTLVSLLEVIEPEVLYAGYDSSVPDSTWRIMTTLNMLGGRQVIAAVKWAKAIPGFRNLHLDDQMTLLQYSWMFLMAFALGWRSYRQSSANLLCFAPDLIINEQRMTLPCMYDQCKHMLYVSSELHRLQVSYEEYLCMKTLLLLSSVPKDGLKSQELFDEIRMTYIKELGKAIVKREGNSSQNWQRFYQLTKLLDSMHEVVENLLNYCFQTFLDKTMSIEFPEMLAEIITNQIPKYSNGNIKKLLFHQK
Method in brief: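 Translocation of GR-ED fusion to nuclear EA restores b-gal, read by luminescence after 1 h room-temperature detection. Engineered CHO-K1 biosensor cells, 1,000/well, exposed 2 h at 37 C to titrations up to 46 uM final.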

[14] = molecular target: Glucocorticoid receptor (Homo sapiens) (UniProt P04150); assay: GR-GFP Redistribution (AID 450;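 active = compounds whose dose series gives a full or clear partial fitted curve of increased nuclear translocation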; note: potency is the fitted concentration of half-maximal effect); conditions: U2OS GR-GFP nuclear translocation, laser cytometry, 2 h
[15] = qHTS Assay for Identification of Small Molecule Agonists for Hypoxia Response Element Signaling Pathway (AID 914; active = well fitted activation curve with a large enough effect in the signal ratio, with a control signal flat, not every such curve was filed as active; the % refers to the signal ratio; note: potency is the fitted concentration of half-maximal effect); conditions: ME-180 (cervical carcinoma) HRE-bla reporter, beta-lactamase ratio, CoCl2, 17 h; activation: stronger effect = higher value
Method in brief: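 HRE-bla ME-180 cells, overnight plating in Opti-MEM with 0.5% dialyzed FBS; cpd titration + EC50 CoCl2, 17 h, 37 degrees Celsius; CCF4 2.5 h RT; 460/530 nm ratio; AC50.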

[16] = molecular target: Cytochrome P450 2C9 (Homo sapiens) (UniProt P11712); assay: qHTS Assay for Inhibitors and Substrates of Cytochrome P450 2C9 (AID 883; active = well fitted curve in the direction sought with a large enough effect; an effect the other way counts as inactive or inconclusive; note: % is set by controls: 0 for no effect and ±100 for the full control effect; nearly all actives have a fitted effect of over 60% in size); conditions: recombinant CYP2C9, luciferin-H luminescence, 60 min; series mostly up to 57.1 µM
Sequence of Cytochrome P450 2C9 (Homo sapiens) (P11712 whole entry, looked up): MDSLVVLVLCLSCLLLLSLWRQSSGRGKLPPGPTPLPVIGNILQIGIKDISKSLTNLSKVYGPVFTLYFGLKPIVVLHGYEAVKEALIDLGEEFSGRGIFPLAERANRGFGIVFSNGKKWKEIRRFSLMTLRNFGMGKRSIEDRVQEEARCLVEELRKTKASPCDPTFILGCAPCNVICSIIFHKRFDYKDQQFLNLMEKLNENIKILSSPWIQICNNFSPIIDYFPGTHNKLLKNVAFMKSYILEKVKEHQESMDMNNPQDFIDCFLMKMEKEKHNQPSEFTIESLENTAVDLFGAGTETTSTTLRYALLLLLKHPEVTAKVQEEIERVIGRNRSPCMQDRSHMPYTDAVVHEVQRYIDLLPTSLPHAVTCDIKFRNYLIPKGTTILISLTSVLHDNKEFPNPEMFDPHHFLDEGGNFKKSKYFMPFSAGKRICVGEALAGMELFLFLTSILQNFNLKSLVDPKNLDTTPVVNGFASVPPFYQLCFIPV
Method in brief: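 Luminescent read-out of deoxyluciferin hydroxylation, normalized to 57uM sulphaphenazole (AC100). Reaction: 10nM enzyme, 100uM Luciferin-H (equal to KM), 25mM KPO4, 10 min compound preincubation, then 60 min with NADPH regeneration, both at 37C.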

[17] = measured here: cell count channel max response
[18] = measured here: lipid channel max response

Structure (SMILES)	Potency [1]	activity change, negative = inhibition [2]	Potency [3]	activity change, negative = inhibition [4]	activity, negative = inhibition [5]	outcome [6]	Potency [7]	Potency [8]	Potency [9]	Potency [10]	activity change, negative = inhibition [11]	max response [11, 17] [%]	max response [11, 18] [%]	Potency [12]	Potency [13]	Potency [14]	Potency [15]	Potency [16]
O=C(c1cnccn1)N1CCC[C@@]2(CCN(Cc3cc(C(F)(F)F)cc(C(F)(F)F)c3)C2)C1	> 11.4 µM (inactive)	-16.9% (inactive)	inactive	16.8% (inactive)	2.8% (inactive)	inactive	inactive	7.94 µM (active)	inactive	3.16 µM (active)	4.01% (inactive)	14.7	20.7	inactive				
O=C(Nc1ccccc1)N1CCC2(CC1)CCN(S(=O)(=O)c1ccccc1)CC2	> 11.4 µM (inactive)	-0.036% (inactive)	7.94 µM (active)	21.1% (inactive)		inactive	inactive				3.55% (inactive)	-0.439	7.34	inactive	> 46 µM (inactive)			
N#CCCn1c(=O)c(-c2cccs2)nc2cnc(OCc3ccccc3)nc21	> 11.4 µM (inactive)	9.62% (inactive)	3.98 µM (active)	6.28% (inactive)		inactive	inactive				-2.65% (inactive)	0.666	1.75	inactive	> 46 µM (inactive)	> 9.22 µM (inactive)	3.16 µM (active)	
Cc1noc(C)c1C(=O)N1CCC2(CCN(C(=O)NC(C)C)CC2)CC1	> 11.4 µM (inactive)	-3.73% (inactive)	5.01 µM (active)		3.31% (inactive)	inactive	inactive				4.44% (inactive)	4.63	11.9	inactive	> 46 µM (inactive)			
COc1ccc(NC(=O)N2CC[C@@]3(CCCN(C(=O)c4ccc(OC)cc4)C3)C2)cc1	> 11.4 µM (inactive)	5.18% (inactive)	25.1 µM (active)	10.5% (inactive)	2.5% (inactive)	inactive	inactive		inactive		3.11% (inactive)	22	26.4	inactive				
COc1ccc(-c2nc3cnc(N4CCNCC4)nc3n(Cc3ccc(F)cc3)c2=O)cc1	> 11.4 µM (inactive)	83.5% [activator] (active)	inactive	88% [activator] (active)		inactive			inactive		4.56% (inactive)	15.2	24.4	inactive	> 46 µM (inactive)	> 9.22 µM (inactive)		inactive
COc1ccc(C(=O)N2CCC3(CC2)CN(C(=O)Nc2cccc(C#N)c2)C3)cc1	> 11.4 µM (inactive)	-3.72% (inactive)	inactive	16.2% (inactive)		inactive	inactive		inactive		6.5% (inactive)	13.9	18.3	inactive	> 46 µM (inactive)			
O=S(=O)(c1ccccc1)N1CCC2(CC1)CN(c1ncccn1)C2	> 11.4 µM (inactive)	-2.52% (inactive)	inactive	26.7% (inactive)	-1.43% (inactive)	inactive	inactive				4.75% (inactive)	14.7	20.8	inactive				
c1ccc(-c2cccc(N3CC[C@@]4(CCCNC4)C3)c2)cc1	> 11.4 µM (inactive)	1.23% (inactive)	12.6 µM (active)	6.24% (inactive)	-6.03% (inactive)		inactive		inactive		1.77% (inactive)	-28.1	-22.7	inactive	> 46 µM (inactive)			
COCC(=O)N1CCC[C@@]2(CCN(Cc3ccccc3)C2)C1	> 11.4 µM (inactive)	-0.884% (inactive)	inactive	19.9% (inactive)	7.86% (inactive)	inactive	inactive		inactive	6.31 µM (active)	4% (inactive)	6.62	13.4	inactive				
O=C(Nc1cccc(F)c1)N1CC2(CCN(S(=O)(=O)c3ccccc3)CC2)C1	> 11.4 µM (inactive)	-8.31% (inactive)	inactive	22.6% (inactive)	-14.1% (inactive)	inactive	inactive				-4.83% (inactive)	-8.16	-11.8	inactive				
COCC(=O)N1CCC[C@@]2(CCN(C(=O)Nc3ccc(OC)cc3)C2)C1	> 11.4 µM (inactive)	-7.62% (inactive)	inactive		6.35% (inactive)	inactive	inactive				0.357% (inactive)	1.93	5.76	inactive	> 46 µM (inactive)			
